The test system of assay [1] is S. cerevisiae SK1 pCDA2-eGFP (USY613), sporulating. The experiment in a line: CDA2-GFP sporulation assay sensitivity score (z-score vs DMSO controls); higher = stronger inhibition of sporulation, active = hit call of the paper.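 Note: active if sensitivity score above 5.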
Assay [2] relates to S. cerevisiae AD1-9 (efflux-pump deficient), vegetative growth in YPD. The experiment in a line: growth sensitivity score (doubling time z-score vs DMSO controls); higher = slower growth, strongly negative scores also mark growth inhibition (complete suppression), active = hit call of the paper. The method, boiled down: (§1)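 Yeast (Saccharomyces cerevisiae BY4741 and AD1-9) was grown in rich medium in microtiter plates from a starting OD600 of 0.065, with optical density read every 15 min over 24 hours. The growth sensitivity score was the difference between compound and solvent-only means, divided by the solvent-only standard deviation. Every experiment had eight solvent-only wells.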

Assay [3] has as its system S. cerevisiae BY4741 (wild-type), vegetative growth in YPD. Described as above. The method, boiled down:
as §1

Assay [4] concerns S. cerevisiae NKY1551 his4x/his4B, sporulating. The assay can be described thus: HIS4 meiotic recombination assay sensitivity score (z-score vs DMSO controls); higher = stronger inhibition of sporulation/recombination, active = hit call of the paper.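 Note: active if sensitivity score above 5.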

Where a name gives a salt, the structure may show the parent alone. Unmarked numbers belong to inactive results.

For the compound `Nc1nc(Cl)nc2c1ncn2[C@@H]1O[C@H](CO)[C@@H](O)[C@H]1O` [2-Chloroadenosine] (stock concentration (mM, diluted 1:100): 10), the “CDA2-GFP sporulation assay sensitivity score” value in assay [1] was -0.44. For the same compound, the growth sensitivity score in assay [2] was -1.1; in assay [3] it was -1.07.
For `CC12CC3CC(C)(C1)CC(N)(C3)C2` [Memantine hydrochloride] (stock concentration (mM, diluted 1:100): 8.3), the “CDA2-GFP sporulation assay sensitivity score” value in assay [1] was 2.32. Moreover, the growth sensitivity score in assay [2] was -0.36; in assay [3] it was -0.66.
With `NC(=O)N1c2ccccc2CC(=O)c2ccccc21` [Trileptal] (stock concentration (mM, diluted 1:100): 10), in assay [4], the “HIS4 meiotic recombination assay sensitivity score” value was -2.89. Further, the growth sensitivity score in assay [2] is 1.04; in assay [3], 1.24.
With `N[C@@H](C(=O)N[C@@H]1C(=O)N2C(C(=O)O)=C(CSc3cn[nH]n3)CS[C@H]12)c1ccc(O)cc1` [Seapuron] (stock concentration (mM, diluted 1:100): 8.6), the “HIS4 meiotic recombination assay sensitivity score” value in assay [4] is 0.57. For the same compound, the figures for the growth sensitivity score in assay [2] and in assay [3] were -1.14 and -0.6, respectively.
With `COc1ccc(C2CNC(=O)C2)cc1OC1CCCC1` (stereo not drawn) [Rolipram] (stock concentration (mM, diluted 1:100): 10), the “CDA2-GFP sporulation assay sensitivity score” value in assay [1] is -2.81. Moreover, the growth sensitivity score in assay [2] is -1.05; in assay [3], -0.71.
The like results for `Cc1[nH]cnc1CN1CCc2c(c3ccccc3n2C)C1=O` [Alosetron hydrochloride] (stock concentration (mM, diluted 1:100): 8.9) were, in that order, -0.89, -0.69 and 3.01 (active).
